# Source: PubChem BioAssay AID372 (MTDP, 2006)
# Screen size: about 100,000 compounds; about 770 (0.77%) were called active. This is one part of a sample in which actives are shown more often than they occur. A number with no mark means an inactive call. Rule as the data show it: active = inhibition above about 50%; inactive = the rest.
# Target: Gag-Pol polyprotein (Human immunodeficiency virus type 1 group M subtype B (isolate HXB2)) (UniProt P04585)
# Assay: RNase H inhibition, HIV 1 Gag Pol polyprotein, FRET biochemical assay, screening (AID 372)
# Details: HIV-1 RT RNase H, FRET RNA/DNA substrate fluorescence; at 10 µM; stronger effect = higher value
row,Structure (SMILES),inhibition
1,COc1cc2ccccc2cc1C(=O)NC(=S)Nc1cccc(-c2nc3ccccc3s2)c1C,15%
2,COC(=O)C1=C(C(=O)OC)SC(=C2C(=S)C(C)(C)N(C(=O)/C=C/c3ccc(OC)c(OC)c3)c3ccc(OC)cc32)S1,53% (active)
3,O=C(O)c1cccc(N2C(=O)c3ccc4c5c(ccc(c35)C2=O)CC4)c1,56% (active)
4,S=C(NCCc1ccccn1)Nc1ccc(Cl)c(Cl)c1,59% (active)
5,COc1ccc(C(=O)Nc2ccc3oc(-c4ccccc4)nc3c2)cc1Cl,4%
6,COc1ccc(C(=O)NC(=S)Nc2ccc([N+](=O)[O-])cc2C)cc1Cl,18%
7,CCOc1ccc2ccccc2c1/C=C(\C#N)C(=O)NCc1ccco1,24%
8,O=C(COc1ccc(Br)cc1Cl)NCc1cccnc1,0%
9,COc1ccc(C(=O)NC(=S)Nc2ccc3oc(-c4ccc(Cl)cc4)nc3c2)cc1[N+](=O)[O-],44%
10,Cc1cc(NS(=O)(=O)c2ccc(NC(=S)NC(=O)c3ccc(Br)cc3)cc2)no1,1%
11,Cc1ccc(NC(=O)c2c(NC(=O)c3ccc([N+](=O)[O-])cc3)sc3c2CCCC3)cc1,0%
12,COc1cccc2cc(C(=O)O)c(=O)oc12,6%
13,CCC(C)OC(=O)C1=C(C)NC2=C(C(=O)CC(c3ccc(Cl)cc3)C2)C1c1ccc(OC(C)=O)cc1 (stereo not drawn),11%
14,O=C1C(=O)N(c2nccs2)C(c2ccccc2F)/C1=C(/O)c1ccc(Cl)cc1 (stereo not drawn),21%
15,Cc1nc2cc(-c3ccc(I)cc3)[nH]n2c(=O)c1C,0%
16,O=C1NC(=Nc2ccc(O)cc2)S/C1=C\c1ccc([N+](=O)[O-])cc1,4%
17,O=C(Nc1ccc2oc(-c3ccccc3)nc2c1)c1ccc(-c2ccc([N+](=O)[O-])cc2)o1,54% (active)
18,CCOC(=O)c1c(N)n(CCOC)c2nc3ccccc3nc12,0%
19,CCCCNCCCCOc1ccccc1C(C)(C)C,8%
20,COc1ccc(C2CC(=O)C=C(Nc3ccccc3N)C2)cc1OC (stereo not drawn),10%

row,Structure (SMILES),inhibition
1,O=C(Nc1ccccc1C(=O)N1CCCC1)c1ccccc1,0%
2,COc1ccc(OC)c(C2NC(=S)NC(C)=C2C(=O)OCCOc2ccccc2)c1 (stereo not drawn),50% (active)
3,CSCCOC(=O)C1=C(C)NC(=O)NC1c1ccc([N+](=O)[O-])cc1 (stereo not drawn),22%
4,O=C(N/N=C/c1ccc(Cl)cc1Cl)c1ccccc1Cl,5%
5,COc1ccc(N2C(=O)/C(=C/c3ccc(-c4ccc([N+](=O)[O-])cc4Cl)o3)SC2=S)cc1,18%
6,Cc1nc(/N=C/c2ccc(Br)cc2)sc1C,8%
7,COc1ccc(OC)c(C(=S)N2CCOCC2)c1,11%
8,O=C1NC(=S)S/C1=C/c1cccc(OCc2ccccc2Cl)c1,42%
9,COc1cc([N+](=O)[O-])ccc1-c1ccc(C(=O)Nc2ccc(I)cc2Cl)o1,51% (active)
10,C#CCOc1ccc(/C=C2/C(=O)NC(=O)N(c3ccccc3F)C2=O)cc1,0%
11,O=C(N/N=C/c1ccccc1[N+](=O)[O-])c1ccccc1,28%
12,COc1ccc(Nc2nc(-c3cc4cc(OC)ccc4oc3=O)cs2)cc1,13%
13,COc1cc(/C=N\NC(=O)CSc2nc3ccccc3o2)ccc1O,25%
14,Cc1cc(C)c2oc(-c3cccc(NC(=O)Cc4ccc(Cl)cc4)c3)nc2c1,25%
15,S=C(NCc1ccccc1)N/N=C/c1ccco1,22%
16,CC(=O)/C=C/c1ccc(-c2cc(Cl)ccc2Cl)o1,54% (active)
17,O=C(c1cc(Cl)ccc1Cl)N1CCN(c2ccccc2)CC1,5%
18,Cc1ccc(C2=CC(=O)N(c3cccc(C(F)(F)F)c3)C2=O)cc1,10%
19,Cc1ccc(/C(O)=C2\C(=O)C(=O)N(CCCC(=O)O)C2c2ccc(F)cc2)cc1 (stereo not drawn),4%
20,CCOC(=O)Cc1csc(N/N=C\c2c(Cl)ccc(Cl)c2Cl)n1,20%

row,Structure (SMILES),inhibition
1,O=[N+]([O-])c1ccc(C=Nc2ccc(F)cc2)s1,21%
2,COc1ccc(-c2nc(-c3ccccn3)no2)cc1OC,10%
3,COC(=O)C1=C(C(=O)OC)SC(=C2C(=S)C(C)(C)Nc3ccc(C)cc32)S1,28%
4,COc1ccc(-n2nc3ccc(NC(=O)/C=C/c4ccco4)cc3n2)cc1,48%
5,CCOc1cc(C(=S)N2CCOCC2)cc(Br)c1O,13%
6,Cn1ccnc1SCC(=O)n1c2c(c3ccccc31)CCCC2,0%
7,Cn1c(=O)c2c(nc(Sc3nc4ccccc4o3)n2C)n(C)c1=O,0%
8,COc1cc(OC)c(NC(=O)C(Cl)(Cl)Cl)cc1Cl,2%
9,C=CCc1cccc2cc(C(=O)Nc3ccccc3)c(=O)oc12,12%
10,Nc1ccc(-c2ccc(N3C(=O)c4cccc5c(C(=O)c6ccccc6)ccc(c45)C3=O)cc2)cc1,51% (active)
11,COc1ccc(C(=O)NC(=S)Nc2ccc3nn(-c4ccccc4)nc3c2)cc1[N+](=O)[O-],56% (active)
12,CCOc1ccc2nc(SCc3ccc(OC)c(F)c3)sc2c1,20%
13,S=C(NCCc1ccccn1)Nc1ccc(Cl)cc1Cl,50% (active)
14,CCOc1cc(CN2CCCCC2)ccc1OC,19%
15,NC(N)=NS(=O)(=O)c1ccc(NC(=S)Nc2ccccc2)cc1,6%
16,Cc1ccc(-n2nc3cc(C)c(NC(=O)c4ccccc4[N+](=O)[O-])cc3n2)cc1,15%
17,COc1ccccc1/C=C1/SC(=NCc2ccccc2)N(Cc2ccccc2)C1=O,28%
18,COc1cc(/C=N/c2sc3c(c2C#N)CCCC3)cc(Br)c1O,15%
